Results published in PubChem BioAssay.
A number with no mark means an inactive call. The rule behind the calls is not given here.

These compounds were tested on Aerobactin synthetase IucA (Klebsiella pneumoniae hvKP1) (assay: Biochemical IucA enzyme inhibition primary screen of the Spectrum library (AID 1346200;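 note: 100% = wells without compound and 0% = wells lacking enzyme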)). Conditions: malachite green pyrophosphate, A620, at 8 µM, hits give low values.

SMILES | activity remaining [%]
NS(=O)(=O)c1cc(C2(O)NC(=O)c3ccccc32)ccc1Cl (stereo not drawn) | 117
C[C@@H]1O[C@@H](O[C@H]2[C@H](Oc3cc(O)c4c(=O)cc(-c5ccc(O)cc5)oc4c3)O[C@H](CO)[C@@H](O)[C@@H]2O)[C@H](O)[C@H](O)[C@H]1O | 90.6
Cc1onc(-c2c(Cl)cccc2Cl)c1C(=O)N[C@@H]1C(=O)N2[C@@H]1SC(C)(C)[C@@H]2C(=O)O | 121
CCN1CCN(c2cc3c(cc2F)c(=O)c(C(=O)O)cn3C2CC2)CC1 | 100
COc1c(N2CCNC(C)C2)c(F)cc2c(=O)c(C(=O)O)cn(C3CC3)c12 (stereo not drawn) | 123
CC(=O)c1c(O)c(C)c(O)c2c1OC1=CC(=O)C(C(C)=O)C(=O)C12C (stereo not drawn) | 94.6
c1coc(CNc2ncnc3nc[nH]c23)c1 | 116
COc1c2ccoc2cc2oc(C)cc(=O)c12 | 108
